Source: PubChem BioAssay AID868 (SRMLSC, 2007)
About 3,500 (1.8%) of roughly 190,000 compounds were called active.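 The calls were made as follows: active = inhibition above a set limit, 3 SD over mean compound inhibition (cut at about 8.4% in these data); inactive = the rest.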 Only a selection was taken, and actives are over-represented in it overall.

Assay: inhibitors of the yeast RAM network, primary screen, dse1pr::URA3 reporter, 5-FOA selection (AID 868);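 also: 0% = DMSO-only wells with no growth and 100% = 10 µM 1-NA-PP1 full growth; inhibition rescues growth on 5-FOA so higher OD means more RAM inhibition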
Conditions: S. cerevisiae dse1pr::URA3 reporter, 5-FOA growth OD615, 2 d; at 50 µM; active compounds read high; analog-sensitive cbk1-as2 kinase mutant strain

SMILES	inhibition
Cc1cnc(NC(=O)CSc2nnc(-c3ccc(Cl)cc3Cl)n2N)s1	2.06% (inactive)
O=C(NN=C1CCC(=NNC(=O)c2cccnc2)CC1)c1cccnc1	1.46% (inactive)
O=c1c(-c2ccccc2)cnc2n1CCS2	0.49% (inactive)
Cc1ccc(-c2csc(NC(=O)c3cccs3)n2)cc1	3.07% (inactive)
O=C(CCCN1C(=O)/C(=C/c2ccccc2)SC1=S)Nc1ccc(O)cc1	0.63% (inactive)
O=C(COC(=O)Cn1cnc2ccccc2c1=O)NCc1ccccc1Cl	0% (inactive)
O=C(COC(=O)/C(=C/c1cccs1)c1cccs1)NCc1ccccc1Cl	14% (active)
O=C(COC(=O)/C=C/c1nc2ccccc2s1)Nc1ccccc1Oc1ccccc1	14.3% (active)
COc1cc(/C=C/C(=O)O)cc(S(=O)(=O)Nc2ccccc2SC)c1OC	5.01% (inactive)
COC(=O)[C@@H](NC(=O)Nc1cc(Cl)ccc1C)C(C)C	1.68% (inactive)
COc1ccc2[nH]c(C)c(CCN(Cc3cccs3)C(=S)Nc3ccccc3OC)c2c1	2.4% (inactive)
Cc1cc(=O)[nH]c(N/N=C/c2c(C)nn(-c3ccccc3Cl)c2Cl)n1	1.7% (inactive)
N/C(=N/O)c1cccn1Cc1ccccc1[N+](=O)[O-]	0.13% (inactive)
COc1ccc(C(=O)NC(=S)Nc2ccc(N3CCCC3)cc2)cc1OC	12.4% (active)
CC(=O)c1cc(-c2ccccc2)n(CCC(=O)NC2CCCCCC2)c1C	8.76% (active)
N/C(=N\OC(=O)Cc1ccc([N+](=O)[O-])cc1)c1ccccn1	1.23% (inactive)
C=CCn1c(CCc2ccc(OC(C)C)cc2)n[nH]c1=S	-0.6% (inactive)
CC(C)(C)[C@H]1C=C(C(=O)NCc2ccccc2)O[C@@H](OCc2ccc(CO)cc2)C1	3.51% (inactive)
CN(C)CCCNC(=S)NCc1ccc(Cl)cc1	0.25% (inactive)
Cc1ccc(C(=O)/C=C/c2c(C)nn(-c3ccccc3)c2Cl)cc1	14.1% (active)
CCOc1ccccc1/C=N/NC(=O)CNC(=O)COc1ccccc1	1.01% (inactive)
COCCCNC(=S)NNC(=O)C(O)(c1ccccc1)c1ccccc1	1.35% (inactive)
COc1ccc(/C=C2\SC(=S)N(CC(=O)NNC(=O)c3ccncc3)C2=O)cc1	4.19% (inactive)
Cc1cc(/C=C2/SC(=O)N(CC(=O)OC(C)C)C2=O)c(C)n1C	4.99% (inactive)

SMILES	inhibition
CCOC(=O)CN(C)Cc1c[nH]c2ccccc12	4.1% (inactive)
COc1ccc(NS(=O)(=O)c2ccc(NC(=S)NC(=O)CC(C)C)cc2)cc1	9.99% (active)
OCCC1CN(Cc2ccccc2-c2ccco2)CCN1Cc1ccsc1 (stereo not drawn)	0.13% (inactive)
COc1ccc(/C(C)=N/NC(=O)CCC(=O)Nc2ccc(Cl)cc2Cl)c(OC)c1	0.4% (inactive)
COC(=O)c1ccccc1NC(=O)Cn1nc(C(F)(F)F)c2c1CCC2	5.65% (inactive)
CCOC(=O)C1CCCN(C(=O)/C=C/c2ccc(OC)cc2)C1 (stereo not drawn)	0.37% (inactive)
COC(=O)Cc1ccc(Oc2ncc(C(F)(F)F)cc2Cl)cc1	0.6% (inactive)
COc1ccc(/C=C/C(=O)c2cc(Br)ccc(=O)c2O)cc1	1.75% (inactive)
CCOc1ccccc1NC(=O)CCc1ccc(C)o1	1.75% (inactive)
Cc1ccc(CN2CCC(N3CCC(C(=O)NCC4CCCO4)CC3)CC2)o1 (stereo not drawn)	1.95% (inactive)
O=C(CCC1CCCN(Cc2ccc(O)c(Cl)c2)C1)NCc1ccccc1F (stereo not drawn)	1.23% (inactive)
N#Cc1ccc(-c2ccc(F)cc2)nc1Sc1ccccc1	9.92% (active)
CCOC(=O)C/C(C)=N\Nc1ccc([N+](=O)[O-])cc1[N+](=O)[O-]	0% (inactive)
CCSc1nc(C)nc2c1oc1ccccc12	3.79% (inactive)
CSC1=N/C(=C\c2ccc3c(c2)OCO3)C(=O)S1	5.69% (inactive)
COc1ccc(NC(=O)/C(C#N)=C\c2cc(OC)c(OCc3ccc(C(=O)O)cc3)cc2Br)cc1	8.75% (active)
CCCSc1nc2c(c(=O)n(C)c(=O)n2C)n1Cc1ccc(C)cc1	8.43% (active)
COc1ccc(/C=C2/SC(=O)N(CCCCCC(=O)Nc3ccccc3C(=O)O)C2=S)cc1	9.16% (active)
O=C(O)/C=C/C(=O)NNc1ccc([N+](=O)[O-])cc1	0.13% (inactive)
Cc1cc(NC(=O)COC(=O)COc2ccc(Cl)cc2C)c([N+](=O)[O-])cc1C	10.1% (active)
COc1cc(/C=C/C(=O)OCC(=O)Nc2cccc(Oc3ccccc3)c2)ccc1O	7.29% (inactive)
O=C(CSc1nncs1)NC1CCCc2ccccc21 (stereo not drawn)	0.4% (inactive)
Cc1cccc(N2CCN(C(=O)c3cnn4c(C(F)F)cc(-c5ccccc5)nc34)CC2)c1C	12.1% (active)
CN(C)S(=O)(=O)c1ccc(NC(=O)COC(=O)c2n[nH]c3ccccc23)cc1	5.03% (inactive)

SMILES	inhibition
COc1ccc(S(=O)(=O)NCc2ccc(C(=O)N(C)Cc3ccco3)cc2)cc1	0.12% (inactive)
CCOCCCNCc1cc(Br)ccc1OCC	1.92% (inactive)
O=C(CN1CCN(Cc2ccc(F)cc2Cl)C1=O)NCc1cccs1	0.13% (inactive)
NS(=O)(=O)c1ccc(NC(=O)COC(=O)CCc2c[nH]c3ccccc23)cc1	1.13% (inactive)
COc1ccc(S(=O)(=O)Nc2cccnc2)c(Cl)c1Cl	2.49% (inactive)
O=C(NCc1ccccc1)[C@H]1C[C@@H]1[C@H](NP(=O)(c1ccccc1)c1ccccc1)c1ccccc1	19% (active)
CN(C)S(=O)(=O)c1cccc(NC(=O)COC(=O)/C=C/c2cccs2)c1	0.87% (inactive)
N#Cc1c(-c2ccc(F)cc2)nc(-c2ccccc2)[nH]c1=O	1.19% (inactive)
CCC(C)(C)c1ccc(Oc2ccc(NC(=O)COC(=O)C3=COCCO3)cc2)cc1	12.6% (active)
COCCNC(=O)C(c1ccc(O)cc1)N(C(=O)CCC(=O)Nc1nccs1)c1ccc(C)cc1 (stereo not drawn)	0.98% (inactive)
CCC(C(=O)OCC(=O)Nc1c(Cl)cc(Cl)cc1Cl)c1ccccc1 (stereo not drawn)	12.2% (active)
O=C1Oc2ccccc2C(=O)/C1=C/c1ccccc1O	0.25% (inactive)
COc1ccc(NC(=O)CN(C)S(=O)(=O)c2ccccc2)cc1OC	0.34% (inactive)
CC1CCCC(C)N1/N=C/c1ccccc1OC(F)F (stereo not drawn)	-0.37% (inactive)
O=C(Cc1cccs1)N/N=C/c1ccc(OCc2ccccc2)cc1	10.5% (active)
C=CCn1c(SCC(=O)CC(=O)OCC)nc2cc(C(=O)N3CCC(C(N)=O)CC3)ccc2c1=O	2.99% (inactive)
O=C(CN1CCN(c2nc(-c3ccccc3)cs2)CC1)NCc1ccc2c(c1)OCO2	0.34% (inactive)
CC(C)Nc1nnc(SCC(=O)c2c[nH]c3ccccc23)s1	0.26% (inactive)
COC(=O)Cc1csc(Nc2c(C)n(C)n(-c3ccccc3)c2=O)n1	1.09% (inactive)
COc1ccc(-c2noc(-c3cccc(OC)c3OC)n2)cc1OC	8.94% (active)
CCCC1NC(=S)NC(C)=C1C(C)=O (stereo not drawn)	1.13% (inactive)
CCC1(C)Cc2c(sc3nc(SC)nc(N)c23)CO1 (stereo not drawn)	1.97% (inactive)
Cc1ccc(C2CC(=O)NC(SCC(=O)OCc3ccccc3)=C2C#N)o1 (stereo not drawn)	0.38% (inactive)
COC(=O)CCSc1nccn1Cc1ccccc1	3.09% (inactive)

SMILES	inhibition
C#CCOCCOCCOCCNc1nc(N2CCN(C(=O)[C@H](C(C)C)n3cc(CCO)nn3)CC2)nc(N2CCN(C(=O)[C@H](C(C)C)n3cc(CCO)nn3)CC2)n1	1.36% (inactive)
O=C(N/N=C/c1ccc([N+](=O)[O-])cc1)C(=O)N1CCCC1	1.52% (inactive)
COc1ccc(C(=O)COC(=O)c2ccc3ccccc3n2)cc1	-0.53% (inactive)
O=C(NC(=S)Nc1cccc(-c2ccc(CO)o2)c1)c1cccs1	9.61% (active)
Cc1ccc(Cl)cc1NC(=O)COC(=O)C1CCCCC1	1.91% (inactive)
COC(=O)CCCCCN1C(=O)NC(c2ccc(-c3ccccc3)cc2)C(C(=O)OCc2ccccc2)=C1C (stereo not drawn)	15.8% (active)
S=C(NCc1ccc(Cl)cc1)NC12CC3CC(CC(C3)C1)C2	5.19% (inactive)
N/C(=N\OC(=O)COc1ccc([N+](=O)[O-])cc1)c1ccc(Br)cc1	2.29% (inactive)
COc1ccnc(Oc2ccccc2)n1	2.23% (inactive)
CCOC(=O)c1sc2nc(C)nc(SCC(N)=O)c2c1C	1.57% (inactive)
Cc1ccccc1CSCCNC(=O)c1ccc(Cl)c(S(=O)(=O)N2CCOCC2)c1	7.41% (inactive)
CCn1c(COc2ccccc2)nnc1SCC(=O)NCc1ccco1	0.66% (inactive)
COc1cccc(NC(=O)CN(C)C(C)C(=O)Nc2ccc(C#N)cc2)c1 (stereo not drawn)	1.87% (inactive)
Cc1cc(NS(=O)(=O)c2ccccc2)no1	1.83% (inactive)
CCOC(=O)CC1C(=O)NCCN1C(=O)COc1ccc(Br)cc1C (stereo not drawn)	-0.4% (inactive)
COC(=O)c1ccc(NC(=S)Nc2cccc(C)n2)cc1	3.21% (inactive)
Cc1noc(NS(=O)(=O)c2ccc(N/C=C/C(=O)c3ccccc3)cc2)c1C	11.4% (active)
CC(C)(C)c1ccc(/C=C2\SC(=O)N=C2N)cc1	3.69% (inactive)
Cc1onc(C(=O)NN)c1C(=O)N1CCN(C(c2ccccc2)c2ccccc2)CC1	0.14% (inactive)
Cc1cc(Cl)ccc1OCCCC(=O)NCc1ccccn1	-1.48% (inactive)
Cc1cccc(C(=O)OCC(=O)Nc2sc3c(c2C#N)CCC3)c1	3.27% (inactive)
